These results are taken from PubChem BioAssay (Tox21).

Unmarked numbers belong to inactive results. Records with an inconclusive call do not appear. Activity calls are given as the source filed them. Calls come from the whole dose curve.
% is set by controls: 0 for no effect and ±100 for the full control effect.

In one experiment the target is Acetylcholinesterase (Homo sapiens) (UniProt P22303). Put plainly: Acetylcholinesterase (AChE) small molecule antagonists: colormetric cell-based qHTS assay (AID 1347395). Note: nearly all actives have a fitted effect of over 30% in size. As to conditions: SH-SY5Y cells AChE activity, colorimetric (Ellman); series mostly up to 115 µM; activity, negative = inhibition: at the top concentration. In short, it runs like this: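 Endogenous AChE of human neuroblastoma SH-SY5Y cells was measured with an Ellman-type DTNB/acetylthiocholine mix. Compound pretreatment lasted 30 min at 37 C; substrate reaction ran 90 min at 37 C.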
Acetylcholinesterase (Homo sapiens), sequence (P22303 whole entry, looked up): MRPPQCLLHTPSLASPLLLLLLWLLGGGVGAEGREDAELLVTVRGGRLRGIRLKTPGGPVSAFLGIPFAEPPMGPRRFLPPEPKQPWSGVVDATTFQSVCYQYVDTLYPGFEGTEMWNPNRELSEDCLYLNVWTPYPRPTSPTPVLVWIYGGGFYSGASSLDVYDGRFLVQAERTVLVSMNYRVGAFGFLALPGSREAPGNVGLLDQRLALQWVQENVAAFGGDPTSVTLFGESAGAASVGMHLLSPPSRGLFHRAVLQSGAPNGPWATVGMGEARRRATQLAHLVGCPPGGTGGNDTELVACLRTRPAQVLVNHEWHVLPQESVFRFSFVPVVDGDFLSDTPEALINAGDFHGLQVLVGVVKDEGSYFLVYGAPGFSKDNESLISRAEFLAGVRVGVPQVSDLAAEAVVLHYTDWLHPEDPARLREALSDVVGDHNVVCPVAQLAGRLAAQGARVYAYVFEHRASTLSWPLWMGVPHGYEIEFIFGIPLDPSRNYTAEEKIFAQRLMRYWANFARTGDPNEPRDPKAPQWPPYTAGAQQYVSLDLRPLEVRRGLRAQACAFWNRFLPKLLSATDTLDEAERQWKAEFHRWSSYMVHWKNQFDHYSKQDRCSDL
`CCCCCCOC(=O)CCCCCCCC(=O)OCCCCCC`: the “activity, negative = inhibition” value is -2.85%.
`C[N+](C)(C)CC(O)CCl` (stereo not given): the “activity, negative = inhibition” value is 2.11%.
Turning to `CC(C)(C)c1n[nH]c(=S)n(N)c1=O`, the “activity, negative = inhibition” value is 0.452%.
In the case of `O=[N+]([O-])c1cccc(Cl)c1`, the Potency result is “inactive”.
Turning to `CN(C)c1ccc(C2(c3ccc(N(C)C)cc3)OC(=O)c3cc(N(C)C)ccc32)cc1`, the “activity, negative = inhibition” value was 0.511%.
On to `Nc1c(CC(=O)O)cccc1C(=O)c1ccc(Br)cc1`, for which the “activity, negative = inhibition” value is 3.84% [at 52.9 µM].
Take `CC1CCCCC1`: the “activity, negative = inhibition” value was 0.506%.
Take `O=C(Nc1ccccc1)OCC(CN1CCCCC1)OC(=O)Nc1ccccc1` (stereo not given): the “activity, negative = inhibition” value was 4.4% [at 52.9 µM].
With `CCOC=C(C(=O)OCC)C(=O)OCC`, the “activity, negative = inhibition” value was -6.97%.
With `Cc1cn([C@@H]2O[C@H](CO)[C@@H](O)[C@@H]2F)c(=O)[nH]c1=O`, the “activity, negative = inhibition” value was -1.67% [at 52.9 µM].
Turning to `CCCCOC(=O)[C@H](C)O`, the “activity, negative = inhibition” value was -1.47%.
For `COc1cc2c(c(OC)c1OC)-c1ccc(OC)c(=O)cc1[C@@H](NC(C)=O)CC2`, the Potency entry was “inactive”.
As to `Nc1ccc(S(=O)(=O)Nc2ccnn2-c2ccccc2)cc1`, the activity, negative = inhibition is -0.528% [at 23.6 µM].
`CN(C)[C@@H]1C(=O)C(C(=O)NCN2CCCC2)=C(O)[C@@]2(O)C(=O)C3=C(O)c4c(O)cccc4[C@@](C)(O)C3C[C@@H]12` (stereo not given in full): the “activity, negative = inhibition” value is 1.6% [at 52.9 µM].
The same measure, in the same setting: as for `Nc1ccncc1N`, the figure is -3.87% [at 52.9 µM].
Take `CC(=O)c1ccc2ccccc2c1`: the “activity, negative = inhibition” value is 1.16%.
Turning to `C#C[C@]1(O)CC[C@H]2[C@@H]3CCc4cc(OC)ccc4[C@H]3CC[C@@]21C`, the Potency result is “inactive”.
`CCCOC(=O)CCCCC(=O)OCCC`: the “activity, negative = inhibition” value is -1.95%.
With `Cc1ncc(CO)c(C=O)c1O`, the “activity, negative = inhibition” value was 1.48% [at 52.9 µM].
With `CNC1CCCN(c2c(F)cc3c(=O)c(C(=O)O)cn(C4CC4)c3c2OC)C1` (stereo not given), the “activity, negative = inhibition” value was 2.47% [at 52.9 µM].
As to `Clc1ccc2c(Cl)ccnc2c1`, the “activity, negative = inhibition” value is 0.483%.
Turning to `Cc1cc(O)cc2c1O[C@](C)(CCC[C@H](C)CCC[C@H](C)CCCC(C)C)CC2`, the “activity, negative = inhibition” value is 3.44% [at 52.9 µM].
Still for that read-out and setting: the same measure for `COC(=O)c1ccc(C(=O)OC)c(C(=O)OC)c1`: 1.13%; for `Nc1c(I)cc(I)c(C(=O)N(CCC(=O)O)c2ccccc2)c1I`: 1.85% [at 52.9 µM].
For the compound `C=C1C[C@H]2[C@@H]3C=C(C)C4=CC(=O)CC[C@]4(C)[C@H]3CC[C@]2(C)[C@@]1(OC(C)=O)C(C)=O`, the Potency entry is “inactive”.
Regarding `CCC(C)c1cc(C(C)(C)C)c(O)c(C(C)(C)C)c1` (stereo not given), the “activity, negative = inhibition” value is -2.24%.
For the compound `CCCCCCCCSCC`, the “activity, negative = inhibition” value is 3.15%.
As for `O=C(OCC1(COC(=O)c2cccnc2)CCCC(COC(=O)c2cccnc2)(COC(=O)c2cccnc2)C1O)c1cccnc1`, the “activity, negative = inhibition” value is -3.49% [at 52.9 µM].
Turning to `Cc1ccc(C)c(S(=O)(=O)O)c1`, the Potency entry is “inactive”.
Consider `CC1(C)S[C@@H]2[C@H](NC(=O)[C@H](N)c3ccccc3)C(=O)N2[C@H]1C(=O)O`, for which the Potency entry is “inactive”.
Regarding `CC(=O)CC(C)=O`, the “activity, negative = inhibition” value was 3.98%.
For the compound `CCS(=O)(=O)CCn1c([N+](=O)[O-])cnc1C`, the “activity, negative = inhibition” value is -1.07% [at 52.9 µM].
As to `CC(C)(C)c1cc(/C=C2\SC(=N)NC2=O)cc(C(C)(C)C)c1O`, the call was inactive.
As for `COc1ccc(/C(C)=C/C(=O)O)c(OC)c1`, the “activity, negative = inhibition” value was -0.337% [at 52.9 µM].
For `Nc1ccc2cc(S(=O)(=O)O)ccc2c1`, the “activity, negative = inhibition” value is 0%.
Regarding `COC(=O)c1cc(Cl)ccc1NS(=O)(=O)C(F)(F)F`, the “activity, negative = inhibition” value was 2.94% [at 52.9 µM].
`OCC(CO)(CO)CO`: the Potency result is “inactive”.
With `COc1ccccc1Oc1c(NS(=O)(=O)c2ccc(C(C)(C)C)cc2)nc(-c2ncccn2)nc1OCCO`, the “activity, negative = inhibition” value was 0.264% [at 52.9 µM].
As to `C/C=C/c1ccc(OC)c(OC)c1`, the “activity, negative = inhibition” value is 1.87%.
Take `O=C(Cl)c1ccc([N+](=O)[O-])cc1`: the “activity, negative = inhibition” value was -1.47%.

The target is the same in the next experiment. Description: Acetylcholinesterase (AChE) small molecule antagonists: enzyme-based qHTS assay (AID 1347397). Note: nearly all actives have a fitted effect of over 55% in size. The conditions noted are these: Potency: AChE enzyme activity inhibition; outcome: AChE enzyme activity inhibition; series mostly up to 115 µM; activity change, negative = inhibition: at the top concentration. In short, it runs like this: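 Absorbance-based detection of thiocholine with DTNB served as the read-out. Recombinant human AChE was exposed to compound for 30 min at RT before a 10 min RT incubation with acetylthiocholine.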
For the compound `CCCCCCOC(=O)CCCCCCCC(=O)OCCCCCC`, the “activity change, negative = inhibition” value is -0.55%.
As to `C[N+](C)(C)CC(O)CCl` (stereo not given), the “activity change, negative = inhibition” value was 1.29%.
In the case of `CC(C)(C)c1n[nH]c(=S)n(N)c1=O`, the “activity change, negative = inhibition” value is -0.387%.
For the compound `O=[N+]([O-])c1cccc(Cl)c1`, the Potency entry was “inactive”.
As to `CN(C)c1ccc(C2(c3ccc(N(C)C)cc3)OC(=O)c3cc(N(C)C)ccc32)cc1`, the “activity change, negative = inhibition” value was 5.59%.
On the same count and under the same terms, as for `Nc1c(CC(=O)O)cccc1C(=O)c1ccc(Br)cc1`, the figure is 0.296% [at 53 µM].
As for `CC1CCCCC1`, the “activity change, negative = inhibition” value was 0.265%.
On the same count and under the same terms, the same measure for `O=C(Nc1ccccc1)OCC(CN1CCCCC1)OC(=O)Nc1ccccc1` (stereo not given): 0.0171% [at 53 µM].
As to `CCOC=C(C(=O)OCC)C(=O)OCC`, the “activity change, negative = inhibition” value is 1.89%.
Same read-out and setting: as for `Cc1cn([C@@H]2O[C@H](CO)[C@@H](O)[C@@H]2F)c(=O)[nH]c1=O`, the figure is 0% [at 53 µM].
For the compound `CCCCOC(=O)[C@H](C)O`, the “activity change, negative = inhibition” value was -0.278%.
Regarding `COc1cc2c(c(OC)c1OC)-c1ccc(OC)c(=O)cc1[C@@H](NC(C)=O)CC2`, the Potency entry is “inactive”.
For the compound `Nc1ccc(S(=O)(=O)Nc2ccnn2-c2ccccc2)cc1`, the activity change, negative = inhibition was -0.415% [at 23.6 µM].
Turning to `CN(C)[C@@H]1C(=O)C(C(=O)NCN2CCCC2)=C(O)[C@@]2(O)C(=O)C3=C(O)c4c(O)cccc4[C@@](C)(O)C3C[C@@H]12` (stereo not given in full), the “activity change, negative = inhibition” value is 0.81% [at 53 µM].
In the case of `Nc1ccncc1N`, the “activity change, negative = inhibition” value was -0.453% [at 53 µM].
In the case of `CC(=O)c1ccc2ccccc2c1`, the “activity change, negative = inhibition” value is -1.68%.
Consider `C#C[C@]1(O)CC[C@H]2[C@@H]3CCc4cc(OC)ccc4[C@H]3CC[C@@]21C`, for which the Potency result is “inactive”.
Consider `CCCOC(=O)CCCCC(=O)OCCC`, for which the “activity change, negative = inhibition” value is 0.181%.
On the same count and under the same terms, the same measure for `Cc1ncc(CO)c(C=O)c1O`: 0.561% [at 53 µM].
For the compound `CNC1CCCN(c2c(F)cc3c(=O)c(C(=O)O)cn(C4CC4)c3c2OC)C1` (stereo not given), the “activity change, negative = inhibition” value was 1.6% [at 53 µM].
As to `Clc1ccc2c(Cl)ccnc2c1`, the “activity change, negative = inhibition” value was 1.91%.
Consider `Cc1cc(O)cc2c1O[C@](C)(CCC[C@H](C)CCC[C@H](C)CCCC(C)C)CC2`, for which the “activity change, negative = inhibition” value is 0.405% [at 53 µM].
Regarding `COC(=O)c1ccc(C(=O)OC)c(C(=O)OC)c1`, the “activity change, negative = inhibition” value is 3.37%.
For the compound `Nc1c(I)cc(I)c(C(=O)N(CCC(=O)O)c2ccccc2)c1I`, the “activity change, negative = inhibition” value is -0.222% [at 53 µM].
As for `C=C1C[C@H]2[C@@H]3C=C(C)C4=CC(=O)CC[C@]4(C)[C@H]3CC[C@]2(C)[C@@]1(OC(C)=O)C(C)=O`, the Potency result was “inactive”.
As to `CCC(C)c1cc(C(C)(C)C)c(O)c(C(C)(C)C)c1` (stereo not given), the “activity change, negative = inhibition” value was -2.32%.
As for `CCCCCCCCSCC`, the “activity change, negative = inhibition” value is -2.23%.
For `O=C(OCC1(COC(=O)c2cccnc2)CCCC(COC(=O)c2cccnc2)(COC(=O)c2cccnc2)C1O)c1cccnc1`, the “activity change, negative = inhibition” value was 0.139% [at 53 µM].
Regarding `Cc1ccc(C)c(S(=O)(=O)O)c1`, the Potency entry is “inactive”.
As to `CC1(C)S[C@@H]2[C@H](NC(=O)[C@H](N)c3ccccc3)C(=O)N2[C@H]1C(=O)O`, the Potency result is “inactive”.
On to `CC(=O)CC(C)=O`, for which the “activity change, negative = inhibition” value was -0.479%.
Still for that read-out and setting: the same measure for `CCS(=O)(=O)CCn1c([N+](=O)[O-])cnc1C`: 0.0977% [at 53 µM].
As to `CC(C)(C)c1cc(/C=C2\SC(=N)NC2=O)cc(C(C)(C)C)c1O`, the compound was called inactive.
`COc1ccc(/C(C)=C/C(=O)O)c(OC)c1`: the “activity change, negative = inhibition” value is 0.137% [at 53 µM].
Still for that read-out and setting: as for `Nc1ccc2cc(S(=O)(=O)O)ccc2c1`, the figure is 2.44%; as for `COC(=O)c1cc(Cl)ccc1NS(=O)(=O)C(F)(F)F`, 0.3% [at 53 µM].
`OCC(CO)(CO)CO`: the Potency entry was “inactive”.
Turning to `COc1ccccc1Oc1c(NS(=O)(=O)c2ccc(C(C)(C)C)cc2)nc(-c2ncccn2)nc1OCCO`, the “activity change, negative = inhibition” value is 0.554% [at 53 µM].
With `C/C=C/c1ccc(OC)c(OC)c1`, the “activity change, negative = inhibition” value was 0.157%.
As to `O=C(Cl)c1ccc([N+](=O)[O-])cc1`, the “activity change, negative = inhibition” value was -0.273%.
